FBW7 activator – activators of human E3 ligase FBW7; normalized activity (activation), % at 26.1 µM; Q969H0; 650,000 compounds, 0.13% hits; AID 1259310; AlphaScreen FBW7–phospho-cyclin E peptide binding, activator screen; in the data active means normalized activity above about 1.9%;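 further: purified mutant Fbw7 with reduced substrate affinity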
GPR151 ag – human GPR151 activation. Q8TDV0. activation, % at 11.2 µM. 650,000 compounds, 1% hits. AID 1508602. PathHunter beta-arrestin GPR151 cells, luminescence; in the data active means activation above about 4.9%;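 further: 0% = median of compound wells and 100% = cells with positive control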
MITF primary – human MITF inhibition, primary screen; AlphaScreen MITF homodimerization, bead proximity signal; 650,000 compounds, 0.91% hits; inhibition, % at 2.6 µM; in the data active means inhibition above about 50%;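 further: 0% = vehicle wells with protein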
TEAD-YAP inh – TEAD-YAP interaction inhibition | HEK-TIYL cells, TEAD-Gal4/YAP UAS-luciferase luminescence | 640,000 compounds, 1.4% hits | inhibition, % at 9.12 µM | AID 1259422; in the data active means inhibition above about 32%;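 further: 0% = median of test compound wells and 100% = reference inhibitor wells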
GPR151 confirm – confirmation of human GPR151 activators. shares compounds with GPR151 ag. GPR151 PathHunter beta-arrestin cells, luminescence, 90 min; % of EA-reagent control over plate median. activation, % at 11.2 µM. 6,700 tested, under 10 active;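 active means mean percent activation across replicates above the confirmation screen cutoff of 4.91%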
GPR119 counter – GPR119 activation, counter-screen for GPR151 activators | activation, % at 11.2 µM | shares compounds with GPR151 ag | 6,700 compounds, 0.3% hits | GPR119 PathHunter beta-arrestin cells, luminescence, 90 min; 0 = compound-well median, 100 = enzyme-acceptor control;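 active means mean percent activation in the counterscreen above 29.09%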;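 further: counterscreen on off-target GPR119 to flag nonselective hits from the GPR151 activator screen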
Target sequence (Q8TDV5 whole entry, looked up): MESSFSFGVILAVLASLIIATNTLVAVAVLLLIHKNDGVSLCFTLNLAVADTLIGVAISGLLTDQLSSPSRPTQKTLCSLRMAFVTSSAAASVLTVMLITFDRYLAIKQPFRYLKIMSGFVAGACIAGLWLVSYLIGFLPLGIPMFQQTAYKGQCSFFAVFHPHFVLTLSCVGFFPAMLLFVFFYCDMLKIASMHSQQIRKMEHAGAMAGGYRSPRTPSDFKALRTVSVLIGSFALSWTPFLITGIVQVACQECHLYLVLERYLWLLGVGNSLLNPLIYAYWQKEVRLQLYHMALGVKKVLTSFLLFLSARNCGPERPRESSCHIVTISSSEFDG
An asterisk follows results filed as active. A selection: hits, their analogues and other compounds. The true share with any hit is near 3.5%.

`Cc1ccccc1Nc1sc(C(=O)c2ccc([N+](=O)[O-])cc2)c(N)c1C(=O)NCc1ccc(Cl)cc1` gave FBW7 activator 0, GPR151 ag 6.4*, MITF primary -3, TEAD-YAP inh 4, GPR151 confirm 2 and GPR119 counter 21.
Screening COc1ccc([N+](=O)[O-])cc1NC(C)C returned FBW7 activator 0, GPR151 ag 5.0*, MITF primary -1, TEAD-YAP inh 8, GPR151 confirm 0 and GPR119 counter -3.
Screening CCOC(=O)c1cnc2c(Cl)c(Cl)ccc2c1NCc1cccnc1 returned FBW7 activator 0, GPR151 ag 1, MITF primary -8 and TEAD-YAP inh -2.
For O=C(N/C(=C/c1ccc(F)cc1)C(=O)N1CCCCC1)c1ccco1 the results were FBW7 activator 0, GPR151 ag 6.6*, MITF primary -8, TEAD-YAP inh -2, GPR151 confirm 0 and GPR119 counter 2.
CCOC(=O)CC(=O)N1CCc2nc(-c3cccnc3)nc(N3CCCCCC3)c2C1 was read as FBW7 activator 0, GPR151 ag 7.1*, MITF primary 9, TEAD-YAP inh -9, GPR151 confirm -1 and GPR119 counter -11.
`COc1ccccc1N1CCN(c2ncc(C(=O)N3CCCC3)c3ccccc23)CC1` gave FBW7 activator 0, GPR151 ag 0, MITF primary 3 and TEAD-YAP inh 6.
`O=C(c1ccccc1)N1CCN(CC#CC2(O)CCCCC2)CC1` gave FBW7 activator 1, GPR151 ag 10*, MITF primary 20, TEAD-YAP inh -2, GPR151 confirm 1 and GPR119 counter 4.
Screening Cc1cccc(NC(=O)Oc2ccc(C)c(C)c2)c1 returned FBW7 activator 0, GPR151 ag 0, MITF primary 7 and TEAD-YAP inh -73.
For CCN1CCN(CCCOc2ccc(OC)cc2)CC1 the results were FBW7 activator 0, GPR151 ag 1, MITF primary 29 and TEAD-YAP inh -3.
`CCCNC(=O)c1sc(N)c(C(=O)OC)c1C` gave FBW7 activator 0, GPR151 ag 1, MITF primary -3 and TEAD-YAP inh -11.
`CCOC(=O)COc1ccc2c(C)cc(=O)oc2c1I` gave FBW7 activator 0, GPR151 ag 0, MITF primary 7 and TEAD-YAP inh 12.
For Cc1ccc(N(CC(=O)N2CCCCCC2)S(=O)(=O)c2ccccc2)cc1C the results were FBW7 activator 0, GPR151 ag 5.8*, MITF primary -3, TEAD-YAP inh 0, GPR151 confirm 1 and GPR119 counter 14.
For COc1ccccc1/C=C/CN1CCNC(=O)C1CC(=O)NC1CCOCC1 (stereo not drawn) the results were FBW7 activator 0, GPR151 ag 4.9*, MITF primary -6, TEAD-YAP inh 7, GPR151 confirm -1 and GPR119 counter -11.
`Cc1cccc(NC(=O)Cn2c(C)cc(=O)c3cccc(C)c32)c1` gave FBW7 activator 1, GPR151 ag 0, MITF primary -7 and TEAD-YAP inh 9.
CCOc1cc(/C=N\NC(=O)c2ccc(N)cc2)ccc1OCc1ccccc1 was read as FBW7 activator 0, GPR151 ag 2, MITF primary 7 and TEAD-YAP inh -1.
Screening O=C(CSc1ccc(F)cc1)Nc1cc(Cl)ccc1O returned FBW7 activator 0, GPR151 ag 6.4*, MITF primary 13, TEAD-YAP inh 10, GPR151 confirm 0 and GPR119 counter 0.
`CCn1c2ccccc2c2cc(NC(=O)Cn3cnc4c3c(=O)n(C)c(=O)n4C)ccc21` gave FBW7 activator 0, GPR151 ag 6.1*, MITF primary 3, TEAD-YAP inh -4, GPR151 confirm 0 and GPR119 counter -2.
For CC1c2cccn2CCN1S(=O)(=O)c1ccccc1Cl (stereo not drawn) the results were FBW7 activator 0, GPR151 ag 5.9*, MITF primary 10, TEAD-YAP inh 6, GPR151 confirm 0 and GPR119 counter 4.
Screening C(=C\CSc1nc2ccccc2[nH]1)/CSc1nc2ccccc2[nH]1 returned FBW7 activator 0, GPR151 ag 0, MITF primary 12 and TEAD-YAP inh 10.
C#CCNc1cc(-c2ccccc2)nc2ncnn12 was read as FBW7 activator 0, GPR151 ag 7.1*, MITF primary -1, TEAD-YAP inh 0, GPR151 confirm 0 and GPR119 counter -3.
`CN1CCCN(c2cc(-c3ccc(OC4CCCCO4)cc3)ncn2)CC1` (stereo not drawn) gave FBW7 activator 0, GPR151 ag 0, MITF primary 21 and TEAD-YAP inh 4.
Nc1c(C(=O)NCc2cccs2)nnn1-c1ccc(OC(F)(F)F)cc1 was read as FBW7 activator 0, GPR151 ag 1, MITF primary 10 and TEAD-YAP inh 4.
`O=C(O)c1ccccc1-c1ccccc1C(=O)Nc1ccccc1` gave FBW7 activator 0, GPR151 ag 2, MITF primary 22 and TEAD-YAP inh 5.
CC1CCN(C(=O)Cn2nc(SCc3ccccn3)nc2N)CC1 was read as FBW7 activator 0, GPR151 ag 17*, MITF primary 26, TEAD-YAP inh 5, GPR151 confirm 0 and GPR119 counter 2.
`Cc1ccc(S(=O)(=O)N2CCCC(N3CCOCC3)C2)s1` (stereo not drawn) gave FBW7 activator 0, GPR151 ag 6.3*, MITF primary 5, TEAD-YAP inh -2, GPR151 confirm 0 and GPR119 counter 4.
Screening O=C(Cc1ccccc1)Nc1ccc(-c2nc3cccnc3s2)cc1 returned FBW7 activator 0, GPR151 ag 0, MITF primary 8 and TEAD-YAP inh -17.
For O=C(COC(=O)C(CCCCN1C(=O)C2C3CCC(C3)C2C1=O)N1C(=O)C2C3CCC(C3)C2C1=O)c1ccccc1 (stereo not drawn) the results were FBW7 activator 0, GPR151 ag -1, MITF primary -12 and TEAD-YAP inh -17.
For COc1ccc(F)c(CN2CCC(C(=O)Nc3cccc(-c4ccn[nH]4)c3)CC2)c1 the results were FBW7 activator 0, GPR151 ag -1, MITF primary 6 and TEAD-YAP inh 9.
For CC(=O)c1cc2c(cc1NC(=O)c1cccc(Br)c1)OCCO2 the results were FBW7 activator 0, GPR151 ag 5.6*, MITF primary 18, TEAD-YAP inh 13, GPR151 confirm 0 and GPR119 counter -2.
Screening COc1ccc(OC)c(C2NC(=O)NC(C)=C2C(=O)OC(C)C)c1 (stereo not drawn) returned FBW7 activator 0, GPR151 ag 5.1*, MITF primary 22, TEAD-YAP inh -2, GPR151 confirm 0 and GPR119 counter 12.

Assay outcomes as filed in PubChem.
